In PubChem BioAssay (EPA / NIEHS):
Inconclusive results are not listed. Activity calls are given as the source filed them. How the source made its calls, unless noted: active means hit-call score of the fitted dose curve at least 0.9, where 1 is the maximum; inactive means score below 0.9.

Key:
[1] = molecular target: Cellular tumor antigen p53 (Homo sapiens) (UniProt P04637); experiment: TOX21_p53_BLA_p2_ratio: Tox21 HCT-116 p53 Agonism Beta-lactamase Assay, Ratio, Phase 2 (AID 2283592; active means hit-call score of the fitted dose curve at least 0.9, where 1 is the maximum)
Cellular tumor antigen p53 (Homo sapiens), sequence (P04637 whole entry, looked up): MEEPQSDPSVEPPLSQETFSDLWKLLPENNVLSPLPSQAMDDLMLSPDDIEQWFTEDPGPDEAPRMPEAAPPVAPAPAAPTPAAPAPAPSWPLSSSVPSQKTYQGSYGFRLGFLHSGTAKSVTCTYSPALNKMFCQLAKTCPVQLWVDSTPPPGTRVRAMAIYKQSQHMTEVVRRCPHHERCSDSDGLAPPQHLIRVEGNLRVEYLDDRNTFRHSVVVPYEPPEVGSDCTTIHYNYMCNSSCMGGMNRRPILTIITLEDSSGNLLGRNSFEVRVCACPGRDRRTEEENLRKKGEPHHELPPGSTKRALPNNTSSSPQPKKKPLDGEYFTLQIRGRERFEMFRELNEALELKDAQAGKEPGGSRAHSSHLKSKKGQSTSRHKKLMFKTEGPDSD
Method in brief: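 Read-out is the blue/green (460/530 nm, 405 nm excitation) ratio after 2 h CCF4-AM loading, fitted as gain versus DMSO. Compounds, pinned at 217-fold dilution from DMSO stocks, stayed 16 h on HCT-116 beta-lactamase reporter cells seeded 5 h earlier.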

[2] = TOX21_p53_BLA_p3_viability: Viability Assessment in the Tox21 HCT-116 p53 Agonism Beta-lactamase Assay, Phase 3 (AID 2283593; active means hit-call score of the fitted dose curve at least 0.9, where 1 is the maximum;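 further: cells exposed to compound for 16 h before reading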)
Method in brief: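 Cellular ATP was quantified by CellTiter-Glo luminescence, read after 30 min at room temperature. Beforehand, HCT116 cells (4000/well) received compound 5 h post-seeding, 217-fold diluted from DMSO, then incubated 16 h at 37C.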

[3] = molecular target: Cellular tumor antigen p53 (Homo sapiens) (UniProt P04637); experiment: TOX21_p53_BLA_p3_ratio: Tox21 HCT-116 p53 Agonism Beta-lactamase Assay, Ratio, Phase 3 (AID 2283596; active means hit-call score of the fitted dose curve at least 0.9, where 1 is the maximum)
Method in brief: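 Cells were seeded at 4000/well, rested 5 h at 37C, then dosed with DMSO compound solutions (217-fold dilution) for 16 h. CCF4-AM substrate was loaded for 2 h at room temperature, and the 460/530 nm emission ratio was fitted for gain of signal versus DMSO.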

[4] = TOX21_p53_BLA_p4_viability: Viability Assessment in the Tox21 HCT-116 p53 Agonism Beta-lactamase Assay, Phase 4 (AID 2283597; active means hit-call score of the fitted dose curve at least 0.9, where 1 is the maximum;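 further: hits lower the luminescence signal meaning cytotoxicity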)
Method in brief: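 Cytotoxicity as reduced cellular ATP (CellTiter-Glo luminescence, 30 min room temperature), measured in the same wells following the CCF4 FRET p53 reading. Human HCT-116 cells received compounds in DMSO (217-fold dilution) for 16 h.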

[5] = molecular target: Cellular tumor antigen p53 (Homo sapiens) (UniProt P04637); experiment: TOX21_p53_BLA_p5_ratio: Tox21 HCT-116 p53 Agonism Beta-lactamase Assay, Ratio, Phase 5 (AID 2283599; active means hit-call score of the fitted dose curve at least 0.9, where 1 is the maximum)
Method in brief: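 Beta-lactamase reporter ratio (blue 460 nm over green 530 nm, 405 nm excitation) after 2 h CCF4-AM loading, in HCT-116 cells exposed 16 h at 37 C to compounds pinned at 217-fold dilution. Increases relative to DMSO baseline scored.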

[6] = molecular target: Cellular tumor antigen p53 (Homo sapiens) (UniProt P04637); experiment: TOX21_p53_BLA_p4_ratio: Tox21 HCT-116 p53 Agonism Beta-lactamase Assay, Ratio, Phase 4 (AID 2283601; active means hit-call score of the fitted dose curve at least 0.9, where 1 is the maximum)
Method in brief: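 Signal is the blue/green (460nm/530nm) ratio of cleaved versus uncleaved CCF4-AM substrate, read after 2 h substrate loading. Cells were HCT116 carrying the p53-responsive beta-lactamase reporter, dosed 16 h at 37C, 5% CO2; CellTiter-Glo measured in parallel.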

[7] = CCTE_Shafer_MEA_dev_per_burst_spike_percent: CCTE's Neural Network Formation Assay for Percent of Spikes in a Burst, Shafer Lab (AID 2284032)
Method in brief: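 Value is trapezoidal AUC over recordings on days 5, 7, 9 and 12 of the well-mean fraction of spikes falling in single-electrode bursts; rat cortical cultures exposed continuously from plating, treatment renewed DIV 5 and 9, fitted downward against DMSO.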

[8] = CCTE_Shafer_MEA_dev_active_electrodes_number: CCTE's Neural Network Formation Assay for Number of Active Electrodes, Shafer Lab (AID 2284040; active means hit-call score of the fitted dose curve at least 0.9, where 1 is the maximum;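 further: potency for loss of active electrodes versus DMSO so lower counts are hits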)
Method in brief: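 Developing rat cortical networks on MEAs, exposed DIV 0–12. Value is the AUC of active-electrode counts (≥5 spikes/min) from days 5, 7, 9, 12, relative to DMSO.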

[9] = CCTE_Shafer_MEA_dev_burst_rate: CCTE's Neural Network Formation Assay for Burst Rate, Shafer Lab (AID 2284042)
Method in brief: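 Cells plated, treated day 0; recorded DIV 5, 7, 9, 12; fed and re-treated DIV 5, 9. Endpoint: bursts per recording time, active-electrode well mean, trapezoidal AUC, fitted in decreasing direction against DMSO baseline.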

[10] = CCTE_Shafer_MEA_dev_bursting_electrodes_number: CCTE's Neural Network Formation Assay for Number of Bursting Electrodes, Shafer Lab (AID 2284043; active means hit-call score of the fitted dose curve at least 0.9, where 1 is the maximum;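 further: potency is for loss of bursting electrodes relative to DMSO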)
Method in brief: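 Number of electrodes reaching ≥1 burst every 2 min was recorded at DIV 5, 7, 9 and 12 and collapsed as trapezoidal area under the curve. Cultures were rat cortical neurons on MEA plates, dosed continuously from plating with medium and treatment refreshed on DIV 5 and 9.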

[11] = CCTE_Shafer_MEA_dev_burst_duration_mean: CCTE's Neural Network Formation Assay for Mean Burst Duration, Shafer Lab (AID 2284045)
Method in brief: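 Mean single-electrode burst duration (first to last spike), averaged over bursting electrodes per well, then integrated as area-under-curve across recordings at days 5, 7, 9 and 12. Rat cortical cultures on MEAs, compound present from plating, refreshed at feeds.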

[12] = CCTE_Shafer_MEA_dev_interburst_interval_mean: CCTE's Neural Network Formation Assay for Mean Interburst Interval, Shafer Lab (AID 2284046);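 further: well-mean interburst interval of bursting electrodes as AUC over four recording days; curve fitted for decrease in interburst interval relative to DMSO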
Method in brief: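 Developing rat cortical networks on 48-well MEAs receive compound from the day of plating. Burst intervals from each active electrode are averaged per well, and AUC over the recording days is fitted in the negative direction against DMSO.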

[13] = CCTE_Shafer_MEA_dev_inter_network_spike_interval_mean: CCTE's Neural Network Formation Assay for Mean Inter-network Spike Interval, Shafer Lab (AID 2284047)
Method in brief: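 Rat cortical cultures, 1.5 x 10^5 cells/well on 48-well MEA plates; continuous exposure days 0–12, medium and compound refreshed DIV 5, 9. Mean time between consecutive network-spike peaks; AUC across DIV 5/7/9/12; DMSO baseline, negative fitting direction.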

[14] = CCTE_Shafer_MEA_dev_network_spike_number: CCTE's Neural Network Formation Assay for Number of Network Spikes, Shafer Lab (AID 2284048);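 further: synchronized bursts across electrodes counted on days 5 7 9 12 and integrated as AUC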
Method in brief: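 Number of network spikes (coordinated firing across electrodes) recorded on days 5, 7, 9 and 12 and summarised as area under the curve. Rat cortical cultures on MEA, continuous compound exposure with full medium/treatment exchange at DIV 5 and 9.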

[15] = CCTE_Shafer_MEA_dev_network_spike_peak: CCTE's Neural Network Formation Assay for Mean Number of Electrodes in Network Spike, Shafer Lab (AID 2284049);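 further: fitted for loss of signal meaning fewer electrodes in network spikes than DMSO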
Method in brief: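 Rat cortical primary culture, 1.5 x 10^5 cells/well, 48-well MEA (16 electrodes/well). Dosing day 0 through DIV 12, full media/compound exchange DIV 5, 9. AxIS adaptive spike detection; AUC over days 5/7/9/12; loss-of-signal vs DMSO.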

[16] = CCTE_Shafer_MEA_dev_spike_duration_mean: CCTE's Neural Network Formation Assay for Mean Spike Duration, Shafer Lab (AID 2284051);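 further: mean network spike duration pooled as area under curve over DIV 5 to 12 recordings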
Method in brief: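 Readout is the average length of network spikes, clustered firing across electrodes, summed over DIV 5, 7, 9 and 12 as area under the curve. Neurons from rat cortex developed networks on MEA plates under continuous 12-day exposure.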

[17] = CCTE_Shafer_MEA_dev_network_spike_duration_std: CCTE's Neural Network Formation Assay for Standard Deviation of Network Spike Duration, Shafer Lab (AID 2284052);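 further: hits are decreases in network spike duration SD versus DMSO vehicle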
Method in brief: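 Read-out is the trapezoidal area-under-the-curve across recordings made on days 5, 7, 9 and 12, fitted in the negative direction against DMSO baseline. Neurons were primary rat cortical cells treated from day 0, with treatment renewed at each feed.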

[18] = CCTE_Shafer_MEA_dev_per_network_spike_spike_number_mean: CCTE's Neural Network Formation Assay for Mean Number of Spikes in a Network Spike, Shafer Lab (AID 2284053)
Method in brief: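 Continuous twelve-day exposure of developing rat cortical networks grown over 16 microelectrodes per well; spontaneous firing is captured at four time points, and the per-network-spike spike number is integrated over development by trapezoidal AUC.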

[19] = CCTE_Shafer_MEA_dev_per_network_spike_spike_percent: CCTE's Neural Network Formation Assay for Percent of Spikes in a Network Spike, Shafer Lab (AID 2284054)
Method in brief: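 Metric: fraction of spikes falling in a 0.05 s window at network-spike peaks. Recordings were made on days 5, 7, 9 and 12 and collapsed by trapezoidal AUC. Cultures were rat cortical neurons on MEA plates, dosed continuously from plating, re-dosed at media changes.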

[20] = CCTE_Shafer_MEA_dev_LDH: CCTE's Lactate Dehydrogenase Assay for Cytotoxicity in the Neural Network Formation Assay, Shafer Lab (AID 2284068; active means hit-call score of the fitted dose curve at least 0.9, where 1 is the maximum;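 further: exposure for twelve days from plating with re-dosing on DIV 5 and 9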)
Method in brief: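 Cytotoxicity companion to network-formation recordings: rat cortical neurons received compound over 12 days of development, re-dosed at DIV 5 and 9 feeds. Viability was inferred from LDH enzyme activity relative to DMSO.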

[21] = CCTE_Shafer_MEA_dev_AB: CCTE's Alamar Blue Assay for Cytotoxicity in the Neural Network Formation Assay, Shafer Lab (AID 2284083; active means hit-call score of the fitted dose curve at least 0.9, where 1 is the maximum;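 further: resazurin reduction fluorescence as viability of cultured neurons; twelve days of exposure from plating with re-dosing on DIV 5 and 9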)
Method in brief: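 Fluorescent resazurin reduction serves as the viability read-out, with DMSO as negative control and baseline. Cells were primary rat cortical neurons grown on MEA plates and dosed from day 0 to day 12, treatment renewed on DIV 5 and 9.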

[22] = CCTE_Shafer_MEA_dev_mutual_information_norm: CCTE's Neural Network Formation Assay for Mutual Information Normalization, Shafer Lab (AID 2284091)
Method in brief: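 Shared information across electrodes, tracked on days 5, 7, 9 and 12 of network development and collapsed as trapezoidal area under the curve. Rat cortical cultures were treated continuously from plating, with treatment renewed at feeds on DIV 5 and 9; DMSO baseline, negative-direction fit.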

[23] = CCTE_Shafer_MEA_dev_correlation_coefficient_mean: CCTE's Neural Network Formation Assay for Mean Correlation Coefficient, Shafer Lab (AID 2284093)
Method in brief: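 Read-out: well-mean correlation coefficient of spike trains between electrode pairs, collapsed over four recording days as trapezoidal area-under-the-curve. Developing rat cortical neuron networks grown on MEAs received test chemical continuously from plating.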

[24] = UKN2_HCS_IMR90_neural_migration: University of Konstanz (UKN) Leist Lab Neural Crest Cell Migration Assay in human induced IMR90 Pluripotent Stem Cells (UKN2) (AID 2284204); details: actives raise or lower the signal
Method in brief: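 High-content imaging of calcein-AM and Hoechst stained cells quantifies migration into a stopper-defined gap after 24 h compound exposure. Neural crest cells from IMR90 iPSC migrated 24 h in EGF/FGF N2-S medium before dosing; DMSO baseline.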

[25] = IUF_NPC1b_proliferation_BrdU_72hr: Leibniz Research Institute for Environmental Medicine (IUF) 72-hour Neural Progenitor Cell Bromodeoxyuridine (BrdU) Proliferation Assay (NPC1b) (AID 2284207)
Method in brief: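 Human fetal cortex-derived (GW 16-19) neural progenitor spheres, 0.25-0.35 mm, one per well in EGF/FGF proliferation medium, exposed to compound for 72 h at 37C, pH 7.2-7.6. BrdU incorporation over the final 16 h read by luminescence ELISA, relative to DMSO.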

[26] = IUF_NPC1a_proliferation_area_72hr: Leibniz Research Institute for Environmental Medicine (IUF) 72-hour Neural Progenitor Cell Proliferation Area Assay (NPC1a) (AID 2284208)
Method in brief: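 Proliferation read as increase in sphere area by phase-contrast imaging over 72 h continuous compound exposure (no renewal) of hNPC spheres grown with EGF/FGF at 37C, 5% CO2. Growth-factor withdrawal served as positive control; DMSO as baseline.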

[27] = IUF_NPC1_viability_72hr: Viability Assessment at 72 hours in the Leibniz Research Institute for Environmental Medicine (IUF) Neural Progenitor Cell Proliferation Assay (NPC1) (AID 2284209)
Method in brief: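 Three-day continuous exposure of human neural progenitor spheres under EGF/FGF-driven proliferation; cell viability scored by alamar blue signal versus DMSO.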

Measured: AC50

[Cl-].[Cl-].[NH2-].[NH2-].[Pt+4]
inactive: [1] | [2] | [3] | [4] | [5] | [6] | [7] | [9] | [11] | [12] | [13] | [14] | [16] | [17] | [18] | [19] | [21] | [22] | [23] | [24] | [27]
active: [8] 10.4 µM | [10] 5.08 µM | [15] 9.92 µM | [20] 81 µM | [25] 5.68 µM | [26] 34.9 µM
